About 83,000 compounds went through this panel and 20% of them were active in at least one assay; those are over-represented in the sample as a whole.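 Method: cells in 96-well plates; compound added at one concentration; 48 h incubation; percent growth measured; values under 10 scored active.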 Activity calls are given as the source filed them.
Assays:
Test in all cases: NCI-60 one-dose screen, 48 h (100 = growth as untreated, 0 = no growth, -100 = all killed)
Conditions in all cases: 10 µM
NCI-H23 lung = system: NCI-H23 lung
NCI-H226 lung = system: NCI-H226 lung
NCI-H322M lung = system: NCI-H322M lung
HOP-62 NSCLC = system: HOP-62 NSCLC
NCI-H460 lung = system: NCI-H460 lung
HOP-92 NSCLC = system: HOP-92 NSCLC
NCI-H522 lung = system: NCI-H522 lung
A549/ATCC NSCLC = system: A549/ATCC NSCLC
786-0 renal = system: 786-0 renal
COLO 205 colon = system: COLO 205 colon
DU-145 prostate = system: DU-145 prostate
K-562 leukemia = system: K-562 leukemia
MALME-3M melanoma = system: MALME-3M melanoma
MDA-MB-231 breast = system: MDA-MB-231 breast
SF-268 CNS = system: SF-268 CNS
SF-295 CNS = system: SF-295 CNS
SF-539 CNS = system: SF-539 CNS
UACC-257 melanoma = system: UACC-257 melanoma
M14 melanoma = system: M14 melanoma

Measured: growth

COc1cc(C2CC(c3ccc(C)cc3)=Nc3c(N)nc(N)nc3N2)ccc1Oc1nc(Nc2ccc(F)cc2)nc(N(C)C)n1 (stereo not given)
inactive: NCI-H23 lung 73% | NCI-H226 lung 61.4% | NCI-H322M lung 86.6% | HOP-62 NSCLC 93.9% | NCI-H460 lung 37.7% | NCI-H522 lung 87.3% | A549/ATCC NSCLC 88.1% | 786-0 renal 50.4% | COLO 205 colon 48.1% | DU-145 prostate 53.7% | K-562 leukemia 19.8% | MALME-3M melanoma 64.8% | MDA-MB-231 breast 38.7% | SF-268 CNS 54.7% | SF-295 CNS 68.8% | SF-539 CNS 72.9% | UACC-257 melanoma 76.7% | M14 melanoma 67.5%
active: HOP-92 NSCLC 9.32%

COc1ccc2cc([C@H](C)C(=O)NCc3ccccc3)ccc2c1
inactive: NCI-H23 lung 33.6% | NCI-H226 lung 59.5% | NCI-H322M lung 49.7% | HOP-62 NSCLC 41.8% | NCI-H460 lung 17.7% | HOP-92 NSCLC 104% | A549/ATCC NSCLC 59.7% | 786-0 renal 59.7% | DU-145 prostate 29.4% | K-562 leukemia 20.1% | MALME-3M melanoma 55.2% | MDA-MB-231 breast 38.4% | SF-268 CNS 60.2% | SF-295 CNS 12.8% | UACC-257 melanoma 64.7% | M14 melanoma 38.2%
active: NCI-H522 lung -5.33% | COLO 205 colon 0.915% | SF-539 CNS 2.48%

O=C(/C=C/Nc1ccc(F)cc1F)c1ccc2c(c1)Nc1ccccc1S2
inactive: NCI-H23 lung 70.3% | NCI-H226 lung 53.2% | NCI-H322M lung 89.3% | HOP-62 NSCLC 78.5% | NCI-H460 lung 55.4% | HOP-92 NSCLC 85.5% | NCI-H522 lung 75% | A549/ATCC NSCLC 81% | 786-0 renal 88.1% | COLO 205 colon 80.6% | DU-145 prostate 89.4% | K-562 leukemia 28.6% | MALME-3M melanoma 66.1% | MDA-MB-231 breast 77.5% | SF-268 CNS 82.2% | SF-295 CNS 65.3% | SF-539 CNS 62.4% | UACC-257 melanoma 88.2% | M14 melanoma 66.4%

CC(=O)Nc1ccc(-c2cn(-c3cccc(C(=O)Nc4cc(CN5CCOCC5)cc(C(F)(F)F)c4)c3)nn2)cn1
active: NCI-H23 lung -92.6% | NCI-H226 lung -74% | NCI-H322M lung -94.3% | HOP-62 NSCLC -64.1% | NCI-H460 lung -65.3% | HOP-92 NSCLC -77.5% | NCI-H522 lung -53.2% | A549/ATCC NSCLC -74.7% | 786-0 renal -86% | COLO 205 colon -91.5% | DU-145 prostate -40% | K-562 leukemia 0.612% | MALME-3M melanoma -97.1% | MDA-MB-231 breast -95.7% | SF-268 CNS -27.5% | SF-295 CNS -88.6% | SF-539 CNS -100% | UACC-257 melanoma -81.5% | M14 melanoma -90.3%

COc1ccc(-c2ccc(SCC(=O)Nc3ccc(C#N)cc3)nn2)cc1
inactive: NCI-H23 lung 79.7% | NCI-H226 lung 66.9% | NCI-H322M lung 88.4% | HOP-62 NSCLC 64.8% | NCI-H460 lung 96.4% | HOP-92 NSCLC 86.9% | NCI-H522 lung 87.3% | A549/ATCC NSCLC 96.3% | 786-0 renal 86.4% | COLO 205 colon 127% | DU-145 prostate 105% | K-562 leukemia 90% | MALME-3M melanoma 78.6% | MDA-MB-231 breast 85.4% | SF-268 CNS 99.1% | SF-295 CNS 81.3% | SF-539 CNS 71% | UACC-257 melanoma 98.9% | M14 melanoma 93%

CC1=C(c2cc(-c3ccc(Cl)cc3)c(C#N)c(N)n2)C(c2ccccc2)NC(=S)N1 (stereo not given)
active: MALME-3M melanoma 4.96%
inactive: NCI-H23 lung 76.1% | NCI-H226 lung 64.4% | NCI-H322M lung 96.4% | HOP-62 NSCLC 81.3% | NCI-H460 lung 82.6% | HOP-92 NSCLC 105% | NCI-H522 lung 49.4% | A549/ATCC NSCLC 90.1% | 786-0 renal 67% | COLO 205 colon 80.5% | DU-145 prostate 51.3% | K-562 leukemia 36.9% | MDA-MB-231 breast 51.9% | SF-268 CNS 51% | SF-295 CNS 78.1% | SF-539 CNS 39.9% | UACC-257 melanoma 77.7% | M14 melanoma 49.8%

CN(C)c1nc(NCCNS(=O)(=O)c2ccc(C(=O)/C=C/c3ccccc3)cc2)nc(Nc2ccc(F)cc2)n1
inactive: NCI-H23 lung 28.8% | NCI-H226 lung 27.8% | NCI-H322M lung 44.1% | HOP-62 NSCLC 61.1% | NCI-H460 lung 14.9% | NCI-H522 lung 61.6% | A549/ATCC NSCLC 45.4% | COLO 205 colon 54% | DU-145 prostate 26.3% | K-562 leukemia 10.8% | MALME-3M melanoma 36.5% | MDA-MB-231 breast 17.7% | SF-268 CNS 32.4% | SF-295 CNS 23.1% | SF-539 CNS 26.7% | UACC-257 melanoma 54.8%
active: HOP-92 NSCLC -12.1% | 786-0 renal -20.6% | M14 melanoma 5.05%

O=c1[nH]c2ccccc2cc1CSc1ccc(Nc2nccc(-c3ccc4c(c3)OCO4)n2)cc1
active: SF-539 CNS 9.95%
inactive: NCI-H23 lung 86.1% | NCI-H226 lung 74% | NCI-H322M lung 97.7% | HOP-62 NSCLC 84% | NCI-H460 lung 83.1% | HOP-92 NSCLC 78.6% | NCI-H522 lung 96.9% | A549/ATCC NSCLC 76.7% | 786-0 renal 84.7% | COLO 205 colon 71.6% | DU-145 prostate 77.5% | K-562 leukemia 87.6% | MALME-3M melanoma 55.2% | MDA-MB-231 breast 78.6% | SF-268 CNS 71.6% | SF-295 CNS 101% | UACC-257 melanoma 105% | M14 melanoma 82.4%

CCNCCCn1c2c(c3cc(OC)c(OC)cc3c1=O)C(=O)c1cc3c(nc1-2)OCO3
inactive: NCI-H322M lung 35.2% | HOP-62 NSCLC 11.7% | HOP-92 NSCLC 44.4% | NCI-H522 lung 35.8% | A549/ATCC NSCLC 21.1% | COLO 205 colon 25.7% | DU-145 prostate 12.1% | UACC-257 melanoma 45.4%
active: NCI-H23 lung -27.2% | NCI-H226 lung -79.7% | NCI-H460 lung -24.7% | 786-0 renal -71.7% | K-562 leukemia -18.2% | MALME-3M melanoma -93.5% | MDA-MB-231 breast -91.6% | SF-268 CNS 8.1% | SF-295 CNS 4.2% | SF-539 CNS -44.1% | M14 melanoma 0.853%

CSc1nc(-c2cccc(C)c2)c2cc(-c3ccccc3)n(C)c2n1
inactive: NCI-H23 lung 15.8% | NCI-H226 lung 40.7% | NCI-H322M lung 56.2% | HOP-62 NSCLC 37.4% | NCI-H460 lung 10.8% | A549/ATCC NSCLC 26.8% | 786-0 renal 20% | COLO 205 colon 18.7% | DU-145 prostate 31.4% | K-562 leukemia 12% | MALME-3M melanoma 20.1% | MDA-MB-231 breast 33.1% | SF-268 CNS 25.7% | SF-295 CNS 17.3% | SF-539 CNS 14.3% | UACC-257 melanoma 40.5% | M14 melanoma 21%
active: HOP-92 NSCLC -8.91% | NCI-H522 lung -11.8%

COc1ccc(/C=N/N=C(\C)c2ccc3c(c2)Nc2ccccc2S3)cc1O
inactive: NCI-H23 lung 35.9% | NCI-H226 lung 49.2% | NCI-H322M lung 71.2% | HOP-62 NSCLC 80.1% | NCI-H460 lung 41.1% | HOP-92 NSCLC 74.1% | NCI-H522 lung 48.3% | A549/ATCC NSCLC 63.9% | 786-0 renal 73.9% | COLO 205 colon 99.9% | DU-145 prostate 62.7% | K-562 leukemia 25.7% | MALME-3M melanoma 55.1% | MDA-MB-231 breast 65.3% | SF-268 CNS 57.2% | SF-295 CNS 45.1% | SF-539 CNS 67.2% | UACC-257 melanoma 27.6% | M14 melanoma 49.3%

CCCCSc1nc(Nc2ccc(/C(C)=N/NC(N)=S)cc2)c(C#N)c(-c2ccccc2)n1
active: NCI-H226 lung 4.29% | HOP-92 NSCLC -19.7% | 786-0 renal 3.01%
inactive: NCI-H23 lung 23.7% | NCI-H322M lung 59% | HOP-62 NSCLC 41.1% | NCI-H460 lung 12.1% | NCI-H522 lung 39.6% | A549/ATCC NSCLC 12.8% | COLO 205 colon 59.6% | DU-145 prostate 36.2% | K-562 leukemia 33% | MALME-3M melanoma 35.2% | MDA-MB-231 breast 18.3% | SF-268 CNS 67% | SF-295 CNS 24.7% | SF-539 CNS 19.3% | UACC-257 melanoma 90.3% | M14 melanoma 76.6%

CN(C)c1ccc(/C=C/c2nc3ccccc3c(=O)n2CC(=O)Nc2ccc(Cl)cc2)cc1
active: NCI-H226 lung 2.45% | HOP-92 NSCLC -13.6% | SF-539 CNS -63.6%
inactive: NCI-H23 lung 67.2% | NCI-H322M lung 61.7% | HOP-62 NSCLC 25.4% | NCI-H460 lung 44.6% | NCI-H522 lung 77.9% | A549/ATCC NSCLC 43.8% | 786-0 renal 27.8% | COLO 205 colon 57.3% | DU-145 prostate 36.7% | K-562 leukemia 68.7% | MALME-3M melanoma 15.5% | MDA-MB-231 breast 35.1% | SF-268 CNS 58.5% | SF-295 CNS 27.9% | UACC-257 melanoma 78.7% | M14 melanoma 65.2%

CCOC(=O)c1sc(N/N=C(\C)c2ccc3c(c2)Nc2ccccc2S3)nc1C
inactive: NCI-H23 lung 13.9% | NCI-H226 lung 34.8% | NCI-H322M lung 45.2% | HOP-62 NSCLC 43.7% | NCI-H522 lung 30.9% | A549/ATCC NSCLC 29.2% | 786-0 renal 33.6% | DU-145 prostate 44.9% | MALME-3M melanoma 31.9% | MDA-MB-231 breast 18.5% | SF-268 CNS 56.9% | SF-539 CNS 33.8% | UACC-257 melanoma 35.8% | M14 melanoma 19.4%
active: NCI-H460 lung 5.63% | HOP-92 NSCLC -9.2% | COLO 205 colon -42.2% | K-562 leukemia 1.72% | SF-295 CNS -14.9%

COc1ccc2[nH]cc(/C=N/Nc3ccc(Br)cn3)c2c1
inactive: NCI-H23 lung 36.6% | NCI-H226 lung 40% | NCI-H322M lung 43.8% | HOP-62 NSCLC 45.8% | NCI-H460 lung 16.2% | NCI-H522 lung 38.5% | A549/ATCC NSCLC 23% | COLO 205 colon 37.4% | DU-145 prostate 40.7% | MALME-3M melanoma 63.9% | SF-268 CNS 21% | SF-295 CNS 17.4% | SF-539 CNS 18.8% | UACC-257 melanoma 52.6%
active: HOP-92 NSCLC -24.5% | 786-0 renal -3.93% | K-562 leukemia 9.92% | MDA-MB-231 breast 6.27% | M14 melanoma 8.66%
